Source: PubChem (several laboratories)
Only some compounds are listed: those with a hit (about 2.7% of all), similar ones and a draw of the others.
KKLEB tox: reduces viability of KKLEB cystic fibrosis airway cells; AID 602141; KKLEB CF airway cells viability, ATPlite luminescence, overnight; hits give low values; cells stimulated with P. aeruginosa culture filtrate; activity change (cytotoxicity), % at 5 µM; hit rate 0.36% among 360,000;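 active means corrected activity change at or below -50% at 5 µM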
Peg3 prom inh: inhibitors of Peg3 promoter. HeLa PEG-Prom luciferase reporter, luminescence, overnight. hit rate 1.7% among 360,000. inhibition, % at 20 µM;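 active means inhibition of at least 50% at 20 µM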
MITF TRPM1 inh: reduces MITF-dependent TRPM1 promoter luciferase signal; SK-MEL-5 TRPM1 promoter luciferase, 24 h; inhibition, % at 12.5 µM; hit rate 0.83% among 330,000;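 active means mean inhibition across replicates of 60% or more, whatever share of single replicates reaches that level; inconclusive means some that reach 60%, reason not given; inactive means mean inhibition across replicates below 60%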
HIF-2a block: HIF-2a inhibition; 786-0 RCC cells HIF-2a reporter, luciferase luminescence, overnight; inhibition, % at 18.8 µM; hit rate 0.72% among 360,000;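 active means inhibition of the luminescence signal of 40% or more relative to plate controls, in a single-dose primary screen at 18.75 µM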
Shn3 inh set2: inhibitors of Schnurri-3 3'UTR reporter in osteoblasts; Clone20 osteoblast Shn3 3'UTR firefly luciferase, 24 h; inhibition, % at 12.5 µM; hit rate 0.52% among 360,000;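 active means mean inhibition of at least 75% with every replicate also reaching 75%; inconclusive means mean inhibition at least 75% but some replicate below; inactive means mean inhibition below 75%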
CF NFkB inh: blocks PAF-induced NF-kB reporter in cystic fibrosis cells. KKLEB NF-kB-GFP reporter, GFP fluorescence overnight. inhibition, % at 5 µM. hit rate 0.86% among 360,000. AID 588850;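 active means at least 50% inhibition at 5 µM, scaled per plate between neutral and stimulator controls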;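 further: PAF is a Pseudomonas aeruginosa culture filtrate used as stimulus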
Mdm2-MdmX confirm: confirmation of inhibitors of human Mdm2/MdmX interaction, set 2; AID 504601; shares compounds with HIF-2a block; hit rate 99% among 740; SaOS-2 split-luciferase Mdm2/MdmX complementation, luminescence; inhibition, % at 8 µM;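 active means mean inhibition of the luminescence signal across two replicates at or above 26 percent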
Target sequence (O15151 whole entry, looked up): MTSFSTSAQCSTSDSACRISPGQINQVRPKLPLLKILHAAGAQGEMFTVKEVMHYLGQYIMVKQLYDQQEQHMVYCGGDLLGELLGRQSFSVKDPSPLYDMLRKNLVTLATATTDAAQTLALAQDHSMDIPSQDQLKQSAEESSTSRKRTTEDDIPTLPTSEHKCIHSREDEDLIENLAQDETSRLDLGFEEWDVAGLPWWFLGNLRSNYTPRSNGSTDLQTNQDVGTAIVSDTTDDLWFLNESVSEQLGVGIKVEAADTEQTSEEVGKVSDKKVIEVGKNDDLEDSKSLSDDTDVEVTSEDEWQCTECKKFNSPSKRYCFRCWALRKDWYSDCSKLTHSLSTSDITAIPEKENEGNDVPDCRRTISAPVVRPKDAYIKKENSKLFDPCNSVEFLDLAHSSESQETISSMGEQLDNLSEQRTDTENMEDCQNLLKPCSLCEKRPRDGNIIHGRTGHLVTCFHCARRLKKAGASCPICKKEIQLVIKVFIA
Target sequence (Q00987 whole entry, looked up): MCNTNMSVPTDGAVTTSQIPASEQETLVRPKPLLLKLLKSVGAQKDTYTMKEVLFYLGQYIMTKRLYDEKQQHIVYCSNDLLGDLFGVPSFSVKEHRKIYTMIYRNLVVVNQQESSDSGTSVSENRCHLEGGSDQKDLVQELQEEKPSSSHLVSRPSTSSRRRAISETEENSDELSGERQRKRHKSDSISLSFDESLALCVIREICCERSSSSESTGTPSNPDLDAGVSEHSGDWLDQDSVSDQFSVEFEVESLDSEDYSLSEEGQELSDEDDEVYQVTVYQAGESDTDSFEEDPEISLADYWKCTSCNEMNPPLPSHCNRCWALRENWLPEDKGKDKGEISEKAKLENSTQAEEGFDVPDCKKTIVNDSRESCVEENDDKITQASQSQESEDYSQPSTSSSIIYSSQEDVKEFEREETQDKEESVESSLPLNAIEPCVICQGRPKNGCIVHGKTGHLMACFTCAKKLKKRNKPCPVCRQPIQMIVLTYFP
HIF-2a inh conf: HIF-2a inhibition, single concentration confirmation; hit rate 56% among 1,800; inhibition, % at 18.8 µM; shares compounds with HIF-2a block; 786-0 RCC cells, HIF-2a luciferase reporter luminescence, overnight; AID 651580;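 active means mean inhibition across four replicates of at least 40 percent at the single tested concentration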
HIF-1a cs: HIF-1a inhibition counter-screen for HIF-2a hits; hit rate 72% among 1,800; shares compounds with HIF-2a block; MiaPaCa-2 HIF-1a luciferase reporter, desferoxamine, overnight; inhibition, % at 18.8 µM;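 active means mean inhibition of the reporter signal across four replicates at the single tested dose of 50% or more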
Numbers stand for hits; – = inactive; ? = inconclusive; · = no result shown.

SMILES	KKLEB tox	Peg3 prom inh	MITF TRPM1 inh	HIF-2a block	Shn3 inh set2	CF NFkB inh	HIF-2a inh conf	HIF-1a cs	others
Cc1ccc(NC(=O)c2nc(S(=O)(=O)Cc3ccccc3C)ncc2Cl)cc1C	-98	108	78	93	96	99	·	·	Mdm2-MdmX confirm=103
O=C(Nc1cc(C(F)(F)F)cc(C(F)(F)F)c1)O[C@@H]1c2ccccc2[C@@H]2Cc3csc[n+]3[C@H]12	·	·	·	–	·	·	·	·
C[C@]12C=CC(=O)C=C1CC[C@@H]1[C@@H]2C(=O)C[C@@]2(C)[C@H]1CC[C@]2(O)C(=O)COC(=O)CCC(=O)O	–	–	–	–	–	–	·	·
C[C@]12c3[nH]c4ccc(Cl)cc4c3CCN1C(=O)[C@@H](CC(=O)NCc1cccc(C(F)(F)F)c1)C[C@@H]2C(=O)N1CCOCC1	–	–	–	–	–	–	·	·
CCN(CC)c1ccc(NC(=O)CCCCC(=O)Nc2ccc(N(CC)CC)cc2)cc1	–	–	–	65.4	–	–	66.2	–
CCCC(=O)N1CCC1(C)C(=O)Nc1scc(C)c1C#N (stereo unspecified)	–	–	·	–	–	–	·	·
CC1=C(CO)C(=O)OC([C@@H](C)C2CC[C@H]3C4C[C@H]5O[C@]56[C@@H](O)C=CC(=O)[C@]6(C)C4CC[C@]23C)C1 (stereo partly specified)	–	109.4	106.4	94.2	97.9	84.6	97.1	107.0
CSc1nnc(-c2sc3cc(C(F)(F)F)cnc3c2-c2ccccc2)n1C	–	–	–	41	–	–	–	55
O=C(Nc1cccc(C(=O)O)c1)Nc1ccccc1Cl	–	–	–	40	–	–	–	–
Cc1cccc([C@@H]2[C@@H]3C(=O)N(Cc4ccccc4)C(=O)[C@@H]3[C@]3(Cc4ccccc4)C(=O)N(c4ccc(C(F)(F)F)cc4)C(=O)N23)c1	–	–	–	–	–	–	·	·	Mdm2-MdmX confirm=103
Cc1cccn2c(=O)c3cc(C(=O)NCCc4ccccc4)c(=N)n(Cc4ccco4)c3nc12	–	–	–	93	–	–	–	83	Mdm2-MdmX confirm=29
CN(C)CC(C(=O)c1ccccc1)c1ccccc1 (stereo unspecified)	-51	114	91	86	95	63	–	96	Mdm2-MdmX confirm=103
CCOC(=O)C1CCN(Cc2cc(=O)oc3c(C)c(C)ccc23)CC1	–	–	–	57	–	–	78	–
COc1ccc(C(=O)c2ccc(CC(=O)O)s2)cc1	–	–	–	59	–	–	66	61
COCCn1c(=S)[nH]c2cc(C(=O)NC3CCCC(C)C3C)ccc2c1=O (stereo unspecified)	–	–	·	–	–	–	·	·
CCOc1ccc(NC(=O)CN2C(=O)NC(CCc3ccccc3)C2=O)cc1OCC (stereo unspecified)	–	–	–	–	–	–	·	·
CCCN1CCN(CCCNC(=S)Nc2ccc3nc(N4CCN(CC)CC4)cc(C)c3c2)CC1	–	–	–	–	·	–	·	·
CCOC(=O)C(CCCOc1ccc(C(C)CC)cc1)C(=O)OCC (stereo unspecified)	–	–	–	70	–	–	73	69
N#CC(c1cccc(Cl)c1)c1ccc2c(C(F)(F)F)cc(C(F)(F)F)nc2n1 (stereo unspecified)	-60.2	56.9	74.0	–	87.6	52.7	·	·	Mdm2-MdmX confirm=101.7
CCOc1ccc(/C=C/c2c([N+](=O)[O-])c(=O)n(C)c(=O)n2C)cc1	–	–	–	–	–	–	·	·
CCc1nc2c(OCc3cc(Cl)cc(Cl)c3)cccn2c1N(C)C(=O)c1cccc(OC)c1	–	–	·	–	–	–	·	·
CCc1ccc(N2C=C(C(=O)OC)C(c3ccc(OC)cc3)C(C#N)=C2N)cc1 (stereo unspecified)	·	·	·	53	·	·	74	99
Cc1cc(Cl)cc2c1NC(=O)[C@]21[C@@H]2C(=O)N(Cc3ccccc3)C(=O)[C@@H]2[C@@H]2CCCN21	–	–	–	–	–	–	·	·
